This is a sample that favours compounds with a hit; in the whole collection about 7.3% have one here.
FMDV antiviral = foot and mouth disease virus antiviral activity | FMDV antiviral cell-based qHTS | Potency, µM (series often up to 57.9 µM), for inactives: top-dose activity change, negative = inhibition, actives largely listed as inhibitors | 410,000 compounds, 1.2% hits | AID 1159524; calls by dose curve; tested in HEK293T cells; note: read-out not given here; potency is the fitted concentration of half-maximal effect; nearly all actives have a fitted effect of over 45% in size
Vaccinia mCherry = vaccinia inhibition (mCherry reporter). 310,000 compounds, 0.63% hits. Vaccinia virus mCherry reporter infection, fluorescence. AID 720579. Potency, µM (titrated, usually from 36.5 µM), without a hit: top-dose activity change, negative = inhibition, most hits filed as inhibitors; calls by dose curve; tested in A549 cells; note: potency is the fitted concentration of half-maximal effect; nearly all actives have a fitted effect of over 35% in size
HCV inhibitor = blocks hepatitis C virus; AID 651820; Huh7.5.1 HCVcc-Cre infection, luciferase reporter, 44 h; Potency, µM (doses to about 41.8 µM), for inactives: at the highest dose activity change, negative = inhibition, actives largely listed as inhibitors; 340,000 compounds, 3.4% hits; active = well fitted inhibition curve with a large enough effect; inconclusive = small, poorly fitted or top-dose-only effect, or another doubt; inactive = no such curve, though single readings can be large or run the other way; note: potency is the fitted concentration of half-maximal effect
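Compounds are dispensed onto cells plated 4 h earlier at 1,000 per well, with HCVcc-Cre virus (about 0.5 moi) added next. Following 44 h of culture, luminescent signal is measured for 15 sec after 15 min with substrate at room temperature.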
HCMV inh = blocks human cytomegalovirus replication; HFF cells, HCMV-luciferase reporter, 72 h; active compounds read low; 410,000 compounds, 4.5% hits; activity change, negative = inhibition, % at 57.5 µM; in the data active = activity change below about -60%; inconclusive = no clear call, values can overlap the other calls; inactive = above about -39%
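HFF cells seeded 16 h at 37C, treated with compounds, infected with luciferase-reporter HCMV at MOI 1 PFU/cell; luciferase read at 72 h post infection, normalized to buffer-only and Salinomycin controls.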
VACV Venus inh = inhibitors of vaccinia virus (Venus reporter); Vaccinia virus Venus reporter expression, fluorescence; 330,000 compounds, 0.46% hits; Potency, µM (top dose mostly 36.5 µM), inactives show top-dose activity change, negative = inhibition, usual class: inhibitors; calls by dose curve; tested in A549 cells; note: potency is the fitted concentration of half-maximal effect; nearly all actives have a fitted effect of over 30% in size
* = called active by the depositor; i = inactive; ? = inconclusive; / = not tested or not shown; ! = a repeat was not active; [ ] = another dose, or the depositor's remark. % is set by controls: 0 for no effect and ±100 for the full control effect.

SMILES	FMDV antiviral	Vaccinia mCherry	HCV inhibitor	HCMV inh	VACV Venus inh
COc1ccccc1NC(=O)c1ccccc1Nc1ccccc1	-16.3%	-6.1%	-33.4%	-22.5	-18.7%
O=C(NC1CCN(Cc2ccccc2)CC1)c1ccccc1	-16.3%	/	-1.3%	-8.5	/
C=C1N(S(=O)(=O)C(F)(F)F)CCC12CN(Cc1ccccc1)c1ccccc12 (stereo unspecified)	/	/	/	4.1	/
CCC(=O)N1c2ccccc2CC1C(=O)NCc1cc(Br)ccc1OC (stereo unspecified)	-22.5%	-14.3%	/	19.2	3.1%
Cc1ccc(S(=O)(=O)N(Cc2cccnc2)Cc2cc3ccccc3[nH]c2=O)cc1	-8.8%	-12.6%	-9.9%	-62.4*	-9.0%
Cn1cnc([N+](=O)[O-])c1NCc1ccccc1	1.4%	/	6.3%	-22.3	/
Cc1nc2ccccc2cc1OCc1ccccc1	-28.3%	/	10µM*	-93.1*	/
CCCS(=O)(=O)N1CC(=O)N(c2cc(C)cc(C)c2)C(C)(C(=O)NC2CCCCCC2)C1 (stereo unspecified)	12.2%	-12.5%	/	0.0	-8.0%
CC(NC(=O)C(=O)Nc1c2c(nn1-c1ccc(F)cc1)CSC2)c1ccccc1 (stereo unspecified)	-8.7%	?	/	-15.8	-26.7%
Cc1cccc(NC(=O)c2sc3nc(-c4cc5ccc(O)cc5oc4=O)[nH]c(=O)c3c2C)c1	-24.1%	-20.5%	/	-8.2	69.9%
COCCn1c(C)cc(C(=O)COC(=O)CNC(=O)c2ccccc2)c1C	25.1µM*	i	8.2%	-34.6	-10.8%
Cc1ccc(OCC(=O)Nc2ccc3c(c2)nc(CCN2CCCCC2)n3C)cc1	-15.0%	/	-1.8%	-72.4*	/
Cc1noc(C)c1C(=O)Nc1nc(-c2ccc([N+](=O)[O-])cc2)cs1	?	i	?	-61.7*	-10.2%
Cc1sc2ncnc(N3CCC(C(=O)NNC(=O)COc4ccc(Cl)cc4)CC3)c2c1C	-21.3%	/	-20.6%	-6.9	/
CCOC(=O)N1CCC(N2Cc3cccc(C(=O)Nc4ccc(F)cc4)c3C2=O)CC1	-15.0%	/	?	-101.9*	/
CCNC(=S)NNC(=O)c1cc(-c2cccc(OC)c2)nc2ccccc12	24.6%	-12.8%	20.7%	-9.3	-3.3%
Cc1cccc(C)c1-n1nnnc1C(c1ccnc2ccccc12)N(Cc1ccccc1)Cc1ccccc1 (stereo unspecified)	-9.9%	-21.8%	/	-72.0*	-10.6%
CCOC(=O)C1=CCN(S(=O)(=O)c2ccc([N+](=O)[O-])cc2)C1c1ccc(C)cc1 (stereo unspecified)	/	/	/	1.8	/
Cc1ccc(C(=O)c2oc3ccccc3c2NC(=O)c2cc(-c3ccccc3O)n[nH]2)cc1	-26.2%	-21.5%	4.8%	-63.0*	-17.4%
COc1ccccc1NS(=O)(=O)c1cccc(NC(=O)c2cncc(Br)c2)c1	-4.7%	-9.2%	12.6µM*	?	-28.1%
COc1ccc(N2CCN(C(=O)C3CCCN(S(=O)(=O)c4ccc5c(c4)CCCN5C(C)=O)C3)CC2)cc1 (stereo unspecified)	?	?	/	-71.3*	?
O=C(CSc1nc2c([nH]c3ccccc32)c(=O)n1-c1cccc(Cl)c1)N1CCOCC1	-33.9%	30.6%	?	-92.9*!	8.2%
Cc1cc(N2CCN(C)CC2)nc2ccc(NC(=O)c3ccc(Br)o3)cc12	28.2%	/	?	29.2	/
Clc1ccccc1CN1CCNCC1	-0.4%	-11.2%	-14.2%	0.9	-6.0%
COc1cc(C2c3cc4c(c(O)c3CC3COC(=O)C32)OCO4)cc(OC)c1OC (stereo unspecified)	-21.7%	?	-18.7%	-83.4*	?
SMILES	FMDV antiviral	Vaccinia mCherry	HCV inhibitor	HCMV inh	VACV Venus inh
CSc1ccc(/C=c2\s/c(=C\C(=O)C(C)(C)C)n(CC(=O)NCCC3=CCCCC3)c2=O)cc1	-20.2%	/	5.9%	-12.8	/
COc1ccc(N2CC(C)(C)C[C@@H]2/C=C/C(=O)OC(C)(C)C)cc1	/	/	/	-12.8	/
COc1ccc(C(=O)Nc2nc(-c3ccccn3)cs2)cc1S(=O)(=O)N1CCOCC1	?	/	11.2µM*	0.0	/
CC(C)C[C@H]1CN([C@@H](CC(C)C)CN2CCC[C@@H]2CN2C(=S)NC[C@@H]2Cc2ccc(O)cc2)C(=S)N1CC1CCCCC1	-19.5%	-10.9%	/	-22.1	-26.7%
CCCn1c(SCC(=O)Nc2ccc(C(=O)Nc3ccccc3OC)cc2)n[nH]c1=O	31.6µM*	-8.8%	?	-15.3	-14.6%
O=c1[nH]c2ccccc2cc1CN(c1ccccc1)S(=O)(=O)c1ccccc1	0.0%	i	3.4%	-63.8*	-19.8%
c1ccc(-c2nc(-c3ccncc3)no2)cc1	38.2%	-14.2%	-24.6%	7.2	-5.3%
CN(c1ccccc1)S(=O)(=O)c1cccc(C(=O)NCCc2c[nH]c3ccccc23)c1	?	/	10µM*	-23.0	/
COc1ccccc1CNc1cc(-c2ccccc2)nc2nncn12	-15.9%	-20.0%	/	-87.1*	-8.1%
Cc1cc(=O)oc2c3c(cc(OCC(=O)NCCC(=O)O)c12)OC(C)(C)CC3	-9.1%	/	15.6%	-4.8	/
CC1=NN(c2ccccc2)C(=O)C1C(=S)SC1CC(=O)NC1=O (stereo unspecified)	22.2%	i	/	-87.7*	-8.8%
CCOc1cc2c(cc1OCC)CN(C(=O)c1cccc(S(=O)(=O)N3CCCC3)c1)CC2	-22.4%	/	8.91µM*	-23.2	/
C/C(=N\Nc1nc2ccccc2[nH]1)c1ccccn1	/	/	/	-98.2*	/
O=C(NCCN1CCC(n2c(=O)[nH]c3cc(Cl)ccc32)CC1)c1ccc(F)cc1	/	/	/	-32.6	/
Cc1nc2cccnc2n1-c1cccc(C(=O)NCCc2ccc(Cl)cc2)c1	?	-23.1%	/	?	-21.1%
O=C(N/N=C\c1ccc([N+](=O)[O-])s1)c1cncc(Br)c1	?	/	10µM*	-100.2*	/
O=C(CNC(=O)C1CCCCC1)OCC(=O)c1ccc([N+](=O)[O-])cc1	/	-15.7%	/	/	-13.4%
Cc1c(C)n(Cc2ccccc2)c2ccc(C(=O)NCC(C)c3ccccc3)cc12 (stereo unspecified)	10.9%	-8.1%	/	0.0	-14.4%
Cc1ccc2nc(N3CCCCCC3)c(CN(CC3CCCO3)C(=O)c3cncs3)cc2c1 (stereo unspecified)	-12.0%	-17.2%	/	/	-8.7%
Cc1c(Cl)cccc1NC(=O)C1CCCN(c2nnc(-n3c(C)ccc3C)s2)C1 (stereo unspecified)	-25.9%	-13.2%	/	22.3	-4.6%
